Here are results for five molecules from PubChem BioAssay (EPA / NIEHS).

The target in test [1] is mouse Cholecystokinin, CCK2 Receptor (CCKB), Cckbr (gene 12426) (UniProt P56481). The test can be described thus: NVS_GPCR_mCKKBCentral: NovaScreen (NVS) G Protein-Coupled Receptor Assay for mouse Cholecystokinin, CCK2 Receptor (CCKB) (AID 2283293). An outline of the steps: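 Mouse forebrain membrane preparation incubated 2 h with chemical and radioligand; bound radioactivity counted after filtration. Single-concentration duplicate screen at 25 uM, then concentration series to 50 uM max for hits, DMSO as baseline.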

Test [2] concerns the target human Orphanin, Opioid Related Nociceptin Receptor 1 (ORL1), OPRL1 (gene 4987) (UniProt P41146). In words: NVS_GPCR_hORL1: NovaScreen (NVS) G Protein-Coupled Receptor Assay for human Orphanin, Opioid Related Nociceptin Receptor 1 (ORL1) (AID 2283283). An outline of the steps:
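Cell-free binding using HEK293-derived receptor protein: radioligand displacement measured by filter scintillation 1 hour after dosing. Primary testing at 25 uM in duplicate, followed by singleton concentration series up to 50 uM; DMSO served as negative control.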

The target of test [3] is mouse Cholecystokinin, CCK1 Receptor (CCKA), Cckar (gene 12425) (UniProt O08786). In words: NVS_GPCR_mCCKAPeripheral: NovaScreen (NVS) G Protein-Coupled Receptor Assay for mouse Cholecystokinin, CCK1 Receptor (CCKA) (AID 2283285). An outline of the steps:
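Chemicals were first screened in duplicate at 25 uM, with those meeting threshold (e.g., 30% inhibition) retested in singleton concentration series to 50 uM maximum. Binding of radioligand to mouse pancreatic membranes was read after 2 h by filtration and scintillation counting.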

Test [4] addresses rat Serotonin, 5-Hydroxytryptamine Receptor 1 (5HT1), Non-Selective Binding, Htr1a (gene 24473) (UniProt P19327). The test can be described thus: NVS_GPCR_r5HT1_NonSelective: NovaScreen (NVS) G Protein-Coupled Receptor Assay for rat Serotonin, 5-Hydroxytryptamine Receptor 1 (5HT1), Non-Selective Binding (AID 2283286). An outline of the steps: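 Binding of a radioligand to rat cortex membranes is read by filtration and scintillation counting after 1 h. Compounds were screened at 25 uM in duplicate. Actives were then titrated to a top of 50 uM. DMSO is the baseline.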

Test [5] has as its system rabbit Platelet Activating Factor Receptor (PAF), gene 100354046. In words: NVS_GPCR_rabPAF: NovaScreen (NVS) G Protein-Coupled Receptor Assay for rabbit Platelet Activating Factor Receptor (PAF) (AID 2283287). An outline of the steps:
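Rabbit platelet membrane preparation; radioligand displacement read by filter-based scintillation counting 1 h after dosing, loss of signal versus DMSO. Primary screen in duplicate at 25 uM, actives followed up in concentration series.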

Test [6] concerns the target rat Adrenergic, Alpha 1, Non-selective Receptor (Adra1), Adra1a (gene 29412) (UniProt P43140). The test can be described thus: NVS_GPCR_rAdra1_NonSelective: NovaScreen (NVS) G Protein-Coupled Receptor Assay for rat Adrenergic, Alpha 1, Non-selective Receptor (Adra1) (AID 2283289). An outline of the steps:
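Chemicals first screened in duplicate at 25 uM, then actives tested in concentration series up to 50 uM. Binding measured as displacement of radioligand from rat forebrain membrane receptors, 1 h, filtration with scintillation readout; DMSO baseline.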

The target in test [7] is human Opioid Receptor Mu (Opiate Mu), OPRM1 (gene 4988) (UniProt P35372). The test can be described thus: NVS_GPCR_hOpiate_mu: NovaScreen (NVS) G Protein-Coupled Receptor Assay for human Opioid Receptor Mu (Opiate Mu) (AID 2283290).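 Note: hits lower bound tracer signal versus DMSO meaning displacement of the ligand.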 An outline of the steps: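 Here, radioligand binding to CHO-extracted receptor was measured after 2.5 h using filter-based scintillation detection. Initial single-concentration screening used 25 uM in duplicate with plate controls; confirmed actives went to concentration-response testing.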

In test [8] the target is guinea pig Serotonin, 5-Hydroxytryptamine Receptor 4 (5HT4), HTR4 (gene 100135548) (UniProt O70528). The test can be described thus: NVS_GPCR_g5HT4: NovaScreen (NVS) G Protein-Coupled Receptor Assay for guinea pig Serotonin, 5-Hydroxytryptamine Receptor 4 (5HT4) (AID 2283294). An outline of the steps:
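Compounds first screened in duplicate at 25 uM, actives followed up in concentration series. Binding measured as displacement of specific radioligand from guinea pig striatal membranes, 1 h, filter-based scintillation read-out versus DMSO baseline.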

Test [9] deals with rat Serotonin, 5-Hydroxytryptamine Receptor (5HT), Non-Selective Binding, Htr1a (gene 24473) (UniProt P19327). The test can be described thus: NVS_GPCR_r5HT_NonSelective: NovaScreen (NVS) G Protein-Coupled Receptor Assay for rat Serotonin, 5-Hydroxytryptamine Receptor (5HT), Non-Selective Binding (AID 2283295). An outline of the steps: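 Rat cortex membrane preparation incubated 1 h with radioligand and test chemical; bound radioactivity counted after filtration. Screening began in duplicate at 25 uM with concentration-series follow-up; fitting relative to DMSO.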

Test [10] addresses rat Adrenergic, Alpha 1A Receptor (Adra1A), Adra1a (gene 29412) (UniProt P43140). The test can be described thus: NVS_GPCR_rAdra1A: NovaScreen (NVS) G Protein-Coupled Receptor Assay for rat Adrenergic, Alpha 1A Receptor (Adra1A) (AID 2283296). An outline of the steps:
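Filter radiodetection after 1 h competitive binding on CEC-pretreated rat cortical membranes. Duplicate single-point screening at 25 uM; active chemicals retested across concentration series.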

For test [11], the system named is rat Adrenergic, Alpha 1B Receptor (Adra1B), gene 24173. The test can be described thus: NVS_GPCR_rAdra1B: NovaScreen (NVS) G Protein-Coupled Receptor Assay for rat Adrenergic, Alpha 1B Receptor (Adra1B) (AID 2283297). An outline of the steps:
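Filter-binding radioligand competition on membranes from rat liver, read after 1 h by scintillation counting. Single-concentration duplicate screen at 25 uM, followed by concentration-response on actives, normalised to DMSO.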

Test [12] concerns the target rat Adrenergic Receptor, Alpha 2 (Adra2), Non-selective Binding, Adra2a (gene 25083) (UniProt P22909). The test can be described thus: NVS_GPCR_rAdra2_NonSelective: NovaScreen (NVS) G Protein-Coupled Receptor Assay for rat Adrenergic Receptor, Alpha 2 (Adra2), Non-selective Binding (AID 2283299). An outline of the steps:
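Filter-based scintillation counting of radioligand binding to rat cortical membrane receptors, measured 1.25 hours post-dosing; loss of signal versus DMSO indicates displacement. Initial single-concentration duplicate at 25 uM, then concentration series.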

For test [13], the target named is rat Gamma-Aminobutyric Acid Type B Receptor (GABBR), Gabbr1 (gene 81657) (UniProt Q9Z0U4). The test can be described thus: NVS_GPCR_rGABBR: NovaScreen (NVS) G Protein-Coupled Receptor Assay for rat Gamma-Aminobutyric Acid Type B Receptor (GABBR) (AID 2283301). An outline of the steps: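 Rat cortical membrane preparation, competitive radioligand binding for 1 h with filtration and scintillation readout. Actives from duplicate single-point 25 uM screening proceeded to concentration series with 50 uM top concentration.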

Test [14] addresses rat Histamine Receptor (H3), Hrh3 (gene 85268) (UniProt Q9QYN8). In words: NVS_GPCR_rH3: NovaScreen (NVS) G Protein-Coupled Receptor Assay for rat Histamine Receptor (H3) (AID 2283303). An outline of the steps: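 Filter-binding radioligand competition on rat forebrain membranes, 1 h incubation; compounds screened at 25 µM in duplicate and followed in concentration series to 50 µM, loss of bound signal vs DMSO.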

In test [15] the target is Metabotropic glutamate receptor 1 (Rattus norvegicus) (UniProt P23385). In words: NVS_GPCR_rmMGluR1: NovaScreen (NVS) G Protein-Coupled Receptor Assay for rat Glutamate Metabotropic Receptor 1 (MGluR1) (AID 2283305). An outline of the steps: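 Binding to native receptor from rat cerebellum extract, measured as displacement of a radioligand (scintillation counting, filter separation) after 1 hour. Compounds tested at 25 uM in duplicate, then titrated to a 50 uM maximum.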

Test [16] concerns the target Adra2b (gene 24174) (UniProt P19328). The test can be described thus: NVS_GPCR_rmAdra2B: NovaScreen (NVS) G Protein-Coupled Receptor Assay for hybird cells Adrenergic, Alpha 2B Receptor (Adra2B) (AID 2283306). An outline of the steps:
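Compounds screened first at 25 uM in duplicate, with actives followed up in concentration-response; specific radioligand displacement from hybrid neuroglioma/blastoma cell membrane preparations measured by filter scintillation counting after 1 h, normalized to DMSO.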

Test [17] relates to 5-hydroxytryptamine receptor 2C (pig). The test can be described thus: NVS_GPCR_p5HT2C: NovaScreen (NVS) G Protein-Coupled Receptor Assay for pig Serotonin, 5-Hydroxytryptamine Receptor 2C (5HT2C) (AID 2283288). An outline of the steps:
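Radioligand displacement on membranes from pig choroid plexus, detected by filter scintillation counting after 1 h. Tested first at a single 25 uM in duplicate, then in concentration-response for actives; DMSO served as baseline.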

Each structure is given as a SMILES string. Where “and” joins values, the source holds several entries; their conditions need not be identical. Equal values may be shown once. Results filed as inconclusive are left out. Calls of active or inactive are those of the source. Rule for the calls: active = hit-call score of the fitted dose curve at least 0.9, where 1 is the maximum; inconclusive = response in the unintended direction; inactive = score below 0.9.

Sequence of human Opioid Receptor Mu (Opiate Mu), OPRM1 (gene 4988) (P35372 whole entry, looked up): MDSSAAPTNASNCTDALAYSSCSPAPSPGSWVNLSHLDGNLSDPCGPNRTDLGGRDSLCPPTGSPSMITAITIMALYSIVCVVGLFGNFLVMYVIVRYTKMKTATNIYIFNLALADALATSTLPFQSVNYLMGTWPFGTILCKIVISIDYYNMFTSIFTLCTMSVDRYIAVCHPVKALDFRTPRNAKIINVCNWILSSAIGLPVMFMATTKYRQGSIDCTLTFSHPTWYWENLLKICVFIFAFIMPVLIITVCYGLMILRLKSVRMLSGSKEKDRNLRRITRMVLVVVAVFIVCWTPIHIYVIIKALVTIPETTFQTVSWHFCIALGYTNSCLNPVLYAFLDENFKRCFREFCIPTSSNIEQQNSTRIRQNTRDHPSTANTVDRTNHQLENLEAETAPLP
Sequence of rat Adrenergic, Alpha 1, Non-selective Receptor (Adra1), Adra1a (gene 29412) (P43140 whole entry, looked up): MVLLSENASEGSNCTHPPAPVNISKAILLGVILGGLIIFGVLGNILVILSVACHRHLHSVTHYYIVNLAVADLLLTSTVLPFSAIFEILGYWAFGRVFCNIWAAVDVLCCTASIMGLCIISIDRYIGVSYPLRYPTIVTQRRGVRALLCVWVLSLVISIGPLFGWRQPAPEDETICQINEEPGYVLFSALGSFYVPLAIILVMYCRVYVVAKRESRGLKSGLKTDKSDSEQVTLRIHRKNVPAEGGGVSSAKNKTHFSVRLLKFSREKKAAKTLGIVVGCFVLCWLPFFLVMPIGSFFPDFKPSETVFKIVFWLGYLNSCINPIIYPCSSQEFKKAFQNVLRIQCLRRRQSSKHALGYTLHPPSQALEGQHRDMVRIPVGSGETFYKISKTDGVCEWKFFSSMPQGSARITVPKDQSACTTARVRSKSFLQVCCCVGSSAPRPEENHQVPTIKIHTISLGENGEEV
Sequence of rat Gamma-Aminobutyric Acid Type B Receptor (GABBR), Gabbr1 (gene 81657) (Q9Z0U4 whole entry, looked up): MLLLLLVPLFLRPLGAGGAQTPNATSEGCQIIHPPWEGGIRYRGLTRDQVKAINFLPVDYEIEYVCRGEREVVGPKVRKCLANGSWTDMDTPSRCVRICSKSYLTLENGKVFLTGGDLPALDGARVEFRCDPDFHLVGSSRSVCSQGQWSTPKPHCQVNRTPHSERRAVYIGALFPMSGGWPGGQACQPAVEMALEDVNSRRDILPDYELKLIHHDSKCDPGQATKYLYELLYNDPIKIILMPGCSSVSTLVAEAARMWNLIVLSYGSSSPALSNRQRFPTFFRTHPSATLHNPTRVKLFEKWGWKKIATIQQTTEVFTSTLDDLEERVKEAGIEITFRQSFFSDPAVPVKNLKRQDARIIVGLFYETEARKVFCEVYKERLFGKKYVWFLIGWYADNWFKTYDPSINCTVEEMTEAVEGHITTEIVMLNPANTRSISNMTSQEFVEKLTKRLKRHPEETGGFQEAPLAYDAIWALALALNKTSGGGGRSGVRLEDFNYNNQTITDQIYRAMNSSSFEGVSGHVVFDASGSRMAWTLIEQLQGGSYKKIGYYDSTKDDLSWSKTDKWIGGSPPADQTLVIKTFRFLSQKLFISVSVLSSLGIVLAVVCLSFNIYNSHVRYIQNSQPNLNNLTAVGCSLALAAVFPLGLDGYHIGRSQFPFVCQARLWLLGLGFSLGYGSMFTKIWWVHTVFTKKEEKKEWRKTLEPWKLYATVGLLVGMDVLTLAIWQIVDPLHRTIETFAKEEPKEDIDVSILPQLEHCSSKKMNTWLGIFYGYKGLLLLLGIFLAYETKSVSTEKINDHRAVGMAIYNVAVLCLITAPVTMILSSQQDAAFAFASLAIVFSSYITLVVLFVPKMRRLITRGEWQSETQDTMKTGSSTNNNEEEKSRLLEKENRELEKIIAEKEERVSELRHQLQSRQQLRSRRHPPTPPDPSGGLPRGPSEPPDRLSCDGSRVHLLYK
Sequence of rat Adrenergic Receptor, Alpha 2 (Adra2), Non-selective Binding, Adra2a (gene 25083) (P22909 whole entry, looked up): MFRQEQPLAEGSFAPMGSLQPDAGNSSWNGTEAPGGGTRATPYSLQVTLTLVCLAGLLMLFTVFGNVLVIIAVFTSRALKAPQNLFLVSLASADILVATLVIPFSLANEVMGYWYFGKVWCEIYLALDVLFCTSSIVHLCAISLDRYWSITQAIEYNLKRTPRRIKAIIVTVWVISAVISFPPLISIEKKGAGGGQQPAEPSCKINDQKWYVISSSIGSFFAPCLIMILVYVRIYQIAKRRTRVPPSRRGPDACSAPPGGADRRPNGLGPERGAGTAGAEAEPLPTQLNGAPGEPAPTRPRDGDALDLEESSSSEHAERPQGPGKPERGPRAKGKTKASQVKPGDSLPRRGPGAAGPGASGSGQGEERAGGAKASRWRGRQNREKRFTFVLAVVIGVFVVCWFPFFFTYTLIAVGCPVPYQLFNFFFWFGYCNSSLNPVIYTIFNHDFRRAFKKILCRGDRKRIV
Sequence of Adra2b (gene 24174) (P19328 whole entry, looked up): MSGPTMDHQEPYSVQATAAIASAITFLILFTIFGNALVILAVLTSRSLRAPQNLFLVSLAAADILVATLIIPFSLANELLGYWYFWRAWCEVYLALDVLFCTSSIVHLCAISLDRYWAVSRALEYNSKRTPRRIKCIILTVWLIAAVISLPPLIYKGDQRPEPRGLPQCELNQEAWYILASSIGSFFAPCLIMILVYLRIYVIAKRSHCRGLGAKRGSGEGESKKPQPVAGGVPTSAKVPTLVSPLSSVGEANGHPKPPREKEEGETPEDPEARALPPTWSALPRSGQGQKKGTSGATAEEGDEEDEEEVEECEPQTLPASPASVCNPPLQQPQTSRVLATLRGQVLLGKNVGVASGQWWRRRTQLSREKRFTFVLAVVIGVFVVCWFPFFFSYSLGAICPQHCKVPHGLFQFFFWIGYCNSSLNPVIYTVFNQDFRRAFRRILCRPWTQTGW
Sequence of mouse Cholecystokinin, CCK1 Receptor (CCKA), Cckar (gene 12425) (O08786 whole entry, looked up): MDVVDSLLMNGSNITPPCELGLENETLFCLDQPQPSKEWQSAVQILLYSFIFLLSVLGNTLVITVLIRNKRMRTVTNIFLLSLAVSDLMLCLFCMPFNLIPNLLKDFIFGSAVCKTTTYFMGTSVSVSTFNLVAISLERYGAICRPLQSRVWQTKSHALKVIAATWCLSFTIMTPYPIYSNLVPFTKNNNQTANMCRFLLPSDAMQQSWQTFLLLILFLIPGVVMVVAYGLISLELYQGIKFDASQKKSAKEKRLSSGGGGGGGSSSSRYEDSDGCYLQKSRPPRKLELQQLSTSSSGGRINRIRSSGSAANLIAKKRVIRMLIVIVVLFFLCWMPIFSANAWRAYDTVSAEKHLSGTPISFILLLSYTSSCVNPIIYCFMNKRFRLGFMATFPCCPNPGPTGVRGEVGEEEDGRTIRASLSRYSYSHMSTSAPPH
Sequence of mouse Cholecystokinin, CCK2 Receptor (CCKB), Cckbr (gene 12426) (P56481 whole entry, looked up): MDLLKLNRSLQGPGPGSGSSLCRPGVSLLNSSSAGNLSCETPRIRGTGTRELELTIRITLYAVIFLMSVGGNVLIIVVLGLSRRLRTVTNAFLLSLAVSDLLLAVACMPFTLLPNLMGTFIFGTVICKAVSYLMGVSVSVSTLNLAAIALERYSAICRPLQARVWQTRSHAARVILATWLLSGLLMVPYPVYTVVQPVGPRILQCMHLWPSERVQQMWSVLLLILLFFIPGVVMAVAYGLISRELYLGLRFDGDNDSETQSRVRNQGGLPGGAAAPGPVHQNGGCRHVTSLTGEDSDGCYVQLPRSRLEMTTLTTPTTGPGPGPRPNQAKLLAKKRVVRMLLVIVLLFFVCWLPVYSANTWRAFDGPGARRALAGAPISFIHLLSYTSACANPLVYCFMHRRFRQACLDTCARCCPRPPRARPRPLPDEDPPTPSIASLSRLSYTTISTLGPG
Sequence of rat Serotonin, 5-Hydroxytryptamine Receptor 1 (5HT1), Non-Selective Binding, Htr1a (gene 24473) (P19327 whole entry, looked up): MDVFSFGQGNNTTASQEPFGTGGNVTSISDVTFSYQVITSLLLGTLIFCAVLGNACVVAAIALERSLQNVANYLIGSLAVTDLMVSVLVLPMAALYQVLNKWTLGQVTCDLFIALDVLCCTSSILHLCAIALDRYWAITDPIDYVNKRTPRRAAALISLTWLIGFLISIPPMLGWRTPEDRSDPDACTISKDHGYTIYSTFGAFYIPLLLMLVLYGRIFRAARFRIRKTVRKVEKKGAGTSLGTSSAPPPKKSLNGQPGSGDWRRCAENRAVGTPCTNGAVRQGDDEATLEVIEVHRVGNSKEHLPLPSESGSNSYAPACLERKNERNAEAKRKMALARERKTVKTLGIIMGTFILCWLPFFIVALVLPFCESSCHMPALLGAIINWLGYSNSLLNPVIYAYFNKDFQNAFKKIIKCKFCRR
Sequence of rat Serotonin, 5-Hydroxytryptamine Receptor (5HT), Non-Selective Binding, Htr1a (gene 24473) (P19327 whole entry, looked up): as above
Sequence of rat Adrenergic, Alpha 1A Receptor (Adra1A), Adra1a (gene 29412) (P43140 whole entry, looked up): as the sequence (P43140 whole entry, looked up) above

With `O=[N+]([O-])c1ccc(O)c([N+](=O)[O-])c1`, the AC50 in test [1] is 25 µM (active).

As for `CC(=O)[O][Hg][c]1ccccc1`, the AC50 in [2] is 473 nM (active); in [3], 1.65 µM (active); in test [4], 16.4 µM (active); in test [5], 38.4 µM (active); in test [6], 18.8 µM (active); in test [7], 90.8 nM (active). Moreover, the concentration at half-maximal activity (AC50) in test [1] was 25 µM (active); in test [8], 14.2 µM (active); in test [9], 19.8 µM (active); in test [10], 25 µM (active); in test [11], 3.43 µM (active); in test [12] it was 3.96 µM (active). Moreover, the AC50 in test [13] is 38.5 µM (active); in test [14] it was 40.2 µM (active); in [15] it was 10.8 µM (active); in test [16], 11.9 µM (active).

For the molecule `O=C1C2(Cl)C3(Cl)C4(Cl)C(Cl)(Cl)C5(Cl)C3(Cl)C1(Cl)C5(Cl)C24Cl` (configuration not stated), the molecule was classed as inactive in [3] and in [13]. In addition, the half-maximal activity concentration (AC50) in test [7] is 1.63 µM (active) and 2.66 µM (active) and 1.08 µM (active).

Regarding `CCOP(=S)(OCC)SCSP(=S)(OCC)OCC`, the molecule was called inactive in test [7].

Turning to `CCC(=O)C(CC(C)N(C)C)(c1ccccc1)c1ccccc1` (configuration not stated), the molecule was called inactive in test [4]. In addition, the AC50 in test [17] was 1.91 µM (active); in test [6], 18.1 µM (active); in [9], 7.26 µM (active); in test [12], 12 µM (active); in [16], 6.79 µM (active).
